PubChem BioAssay AID1029 (Sanford-Burnham Center for Chemical Genomics, 2008)
Screen size: about 110,000 compounds; about 80 (0.07%) were called active. For the sample, actives were picked, then their nearest neighbours and some compounds at random. Values without a mark were called inactive.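 The calls were made as follows: active = inhibition above the mean of the plate negative controls plus 5 SD (cut at about 13% in these data); inactive = the rest.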

Test: blockers of IgG-bead uptake by macrophages – imaging, J774A.1 cells, IgG beads, primary screen (AID 1029);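 also: phagocytic index as fraction of beads internalized from green versus red external bead signal; plate controls were DMSO negative control for no effect and cytochalasin-D positive control for full effect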
Conditions: J774A.1 macrophage IgG-bead phagocytosis, at 5 µM, hits give high values
`CCOC(=O)C(O)(c1ccc(N)c(OC)c1)C(F)(F)F` (centres undefined) gave an inhibition of -1.1%. With `CCOC(=O)C(O)(c1ccc(NC(=O)c2ccco2)c(OC)c1)C(F)(F)F` (centres undefined) the inhibition was 2.8%. With `CN(C)C(=O)Oc1ccc(OCc2cccc[n+]2C)cc1` the inhibition was -2.17%. For `O=c1[nH]c(=S)n(C2CC2)c(O)c1/C=N/N1CCOCC1`, the inhibition was -3.16%.
